Screens: PubChem, National Center for Advancing Translational Sciences (NCATS)
Pol kappa inh – blocks human DNA polymerase kappa activity; Q9UBT6; purified Pol kappa, fluorescent DNA synthesis assay, 10 min; Potency, µM (highest dose often 107 µM), usual class: inhibitors; actives 0.53% (n = 400,000); AID 588579
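First, compounds were pin-transferred onto 10 nM Pol kappa. After 15 min at room temperature, substrate was added to 50 nM final. Fluorescence was then measured kinetically at 0 and 10 min.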
POLH inh – blocks human DNA polymerase eta activity; Potency, µM (titrated, usually from 114 µM), actives largely listed as inhibitors; AID 588591; Q9Y253; actives 1.2% (n = 390,000); recombinant Pol eta, fluorescent DNA replication assay
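Fluorescent replication assay: 50 nM final substrate added after a 15 min room-temperature compound preincubation with 10 nM enzyme. Signal taken at 0 min and again at 10 min.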
POLI inh – inhibitors of human DNA polymerase iota; Potency, µM (series often up to 115 µM), most hits filed as inhibitors; Q9UNA4; actives 1% (n = 390,000); Pol iota fluorescent replication assay, 10 min
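Pol iota at 10 nM preincubated 15 min with compounds at room temperature; reaction started with fluorescent substrate, 50 nM final. Fluorescence read kinetically at 0 and 10 min; buffer-only wells as negative control.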
FEN1 inh – inhibitors of human flap endonuclease 1; P39748; Recombinant FEN1 flap cleavage, fluorescence, 15 min; Potency, µM (doses to about 114 µM), most hits filed as inhibitors; actives 0.35% (n = 390,000); AID 588795; note: nearly all actives have a fitted effect of over 65% in size
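FEN1 at 10 nM preincubated with compounds 15 min at room temperature, then flap DNA substrate added at 50 nM final. Signal read at 0 and 15 min; concentration-response fitted with four-parameter Hill equation.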
Pol beta inh – blocks human DNA polymerase beta activity; P06746; Pol beta primer extension/strand displacement, fluorescence kinetic; Potency, µM (series often up to 114 µM), actives largely listed as inhibitors; actives 1.3% (n = 340,000)
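Homogeneous kinetic assay of primer extension and strand displacement by 10 nM Pol beta, preincubated 15 min at room temperature with compound before 50 nM substrate (final) was added. Read at 0 and 10 min; four-parameter Hill fit.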
WRN helicase inh – WRN helicase (human) inhibition | WRN helicase unwinding, fluorescent forked duplex, kinetic | Potency, µM (series often up to 114 µM), most hits filed as inhibitors | actives 0.46% (n = 360,000); note: nearly all actives have a fitted effect of over 55% in size
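Screening of the MLSMR collection measured strand separation of a quenched forked DNA duplex (100 nM) by 20 nM WRN with 2 mM ATP, all final. Compounds were preincubated with enzyme 15 min at room temperature.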
Each line names hits and unclear results; the compound was inactive in the other large screens; ! = a repeat was not active. Shown are actives, neighbours in structure and some others; about 2.4% of the full set was active somewhere. Calls come from the whole dose curve; as a rule, active = well fitted curve in the direction sought with a large enough effect; inconclusive = small, poorly fitted or top-dose-only effect, or another doubt; inactive = no such curve, though single readings can be large; an effect the other way counts as inactive or inconclusive.

Cc1ccc(CN(Cc2cc3cc4c(cc3[nH]c2=O)OCCO4)Cc2nnnn2Cc2ccco2)cc1	Pol kappa inh 71µM, POLH inh inconclusive, POLI inh 20µM, Pol beta inh 28µM
CCC(OC(=O)C1=Cc2ccccc2OC1)C(=O)NCc1ccco1 (centres undefined)	none
O=C(O)c1cc(N(Cc2ccccc2O)Cc2ccccc2O)ccc1O	Pol kappa inh 45µM, POLI inh 14µM, FEN1 inh inconclusive (no result: POLH inh, Pol beta inh, WRN helicase inh)
CC(=O)c1cccc(OCc2cc(C(=O)NC3CCN(Cc4ccccc4)CC3)no2)c1	none
O=C1C(=NO)CCc2ccccc21	POLH inh 18µM, POLI inh inconclusive, WRN helicase inh inconclusive (no result: Pol beta inh)
O=C(Nc1ccc2nc(-c3ccco3)c(-c3ccco3)nc2c1)NC1CC1	Pol kappa inh 10µM, POLH inh 1.3µM, POLI inh 1.3µM, FEN1 inh 50µM, Pol beta inh 3.5µM, WRN helicase inh 10µM
COc1ccc2[nH]c3c4c(ccc3c2c1)C(=O)C=CC4=O	POLH inh inconclusive, POLI inh 32µM
CCOc1cccc(=O)c2c(C)n(Cc3ccco3)c(C)c12	Pol beta inh 25µM
COC(=O)NNC(=O)COc1ccc(Br)c(C)c1	none
COc1ccc(NC(=O)c2ccc(N3CCCC3=O)cc2)cc1Cl	none (no result: Pol beta inh)
Cc1ccc[n+](C(C)C(=O)Nc2ccc(C)c(C)c2)c1 (centres undefined)	none
Cc1ccc(OCC(=O)N/N=C\c2ccc(C)o2)c(C)c1	none
CCC1COCCS(=O)(=O)N1Cc1ccccc1 (centres undefined)	none
CC(=O)N/C(=C/c1cccnc1)C(=O)Nc1ccc(Cl)cc1	none (no result: Pol beta inh)
O=C(COC(=O)CCN1C(=O)/C(=C\C=C\c2ccccc2)SC1=S)Nc1cc(F)ccc1F	Pol kappa inh inconclusive, POLH inh 32µM, POLI inh 25µM, Pol beta inh inconclusive
CC(NC(=O)/C(C#N)=C/c1ccc([N+](=O)[O-])o1)c1ccccc1 (centres undefined)	POLH inh 50µM, POLI inh 20µM, FEN1 inh inconclusive, Pol beta inh 40µM, WRN helicase inh 56µM
Cc1ccc(C)c(N2CCN(C(=O)c3ccc(CS(=O)(=O)c4ccccc4C)o3)CC2)c1	Pol beta inh inconclusive
O=C(CNC(=O)c1cccs1)N/N=C/c1ccco1	none
Cc1cc(C)c2c(c1)C(=O)/C(=C/c1ccc(C(=O)O)cc1)CC2	POLH inh inconclusive, POLI inh inconclusive
O=C(N/N=C/C=C\c1ccco1)c1cccs1	Pol kappa inh inconclusive, POLH inh inconclusive, POLI inh 25µM, Pol beta inh 22µM
CCN(CC)c1ccc2cc(-c3nnc(-c4ccncc4)o3)c(=O)oc2c1	none
CCOC(=O)c1ccc(NC(=O)COc2cc3oc(=O)c(CC(C)O)c(C)c3cc2Cl)cc1 (centres undefined)	POLI inh inconclusive, Pol beta inh inconclusive
O=C(O)C1CC=CCC1C(=O)Nc1ccc2c(c1)OCCO2 (centres undefined)	POLH inh inconclusive, Pol beta inh 20µM
O=C(NCc1ccccc1)c1cccc(COc2ccc3c(c2)CCC3)c1	none
CCOP(=O)(c1ccccc1)C1(C#N)CC1 (centres undefined)	none
Cc1sc2ncnc(N3CCC(C(=O)N4CC(C)SC4=Nc4ccc(Cl)cc4)CC3)c2c1C (centres undefined)	none (no result: Pol beta inh)
O=C(Nc1ccc(N2CCOCC2)c(S(=O)(=O)Nc2ccc(Cl)cc2)c1)c1ccc(=O)[nH]n1	Pol kappa inh inconclusive, POLH inh 20µM, POLI inh 10µM (no result: Pol beta inh)
CC(=O)c1c(C(C)=O)c(C)n(-c2ccc(C(=O)O)cc2)c1C	none
Cc1ccc(SCC(=O)Nc2ccc(-c3nnc(-c4ccco4)o3)cc2)cc1	Pol kappa inh inconclusive, POLH inh inconclusive, Pol beta inh 50µM
COc1ccc2oc(C(=O)Nc3nccs3)c(C)c2c1	none (no result: Pol beta inh)
CCCN(CCC)CCNC(=O)c1cc2c(-c3ccc(Cl)cc3)nn(C)c2s1	FEN1 inh inconclusive, Pol beta inh 25µM
CSCc1c(C(=O)OCC(=O)c2ccc[nH]2)oc2ccccc12	Pol kappa inh inconclusive, POLH inh inconclusive, POLI inh 50µM (no result: Pol beta inh)
COc1ccc(Cn2nnnc2CN(Cc2cc3cc(C)ccc3[nH]c2=O)C2CCCC2)cc1	none
O=[N+]([O-])c1ccc(Sc2cccc[n+]2[O-])c2nonc12	Pol kappa inh 32µM, POLH inh 4.5µM, POLI inh 3.5µM, FEN1 inh 22µM, Pol beta inh 20µM, WRN helicase inh 16µM
O=C(O)C1CC=CCC1C(=O)Nc1ccc(F)c(F)c1 (centres undefined)	none
CCOc1ccc(NCc2nc3ccccc3n2CCOc2ccc(C)cc2)cc1	none (no result: WRN helicase inh)
CC1CCN(Cc2c(O)ccc3c2O/C(=C\c2ccco2)C3=O)CC1	Pol kappa inh inconclusive, POLH inh 56.2µM, POLI inh inconclusive, Pol beta inh 11.2µM, WRN helicase inh inconclusive
COc1ccccc1/C=N/NC(=O)C(C)Cn1cnc2ccccc21 (centres undefined)	none
CC(C)Sc1oc(-c2ccco2)nc1S(=O)(=O)c1ccc(F)cc1	Pol kappa inh inconclusive, POLH inh 71µM, POLI inh inconclusive, Pol beta inh 28µM, WRN helicase inh inconclusive
C=CCn1c(SCC(=O)c2ccc(CNC(C)=O)o2)nc2ccccc2c1=O	Pol kappa inh inconclusive, POLH inh inconclusive, POLI inh 16µM, Pol beta inh inconclusive
C#CCOCCOCCOCCNc1nc(N2CCN(C(=O)CCCCCCCCCCNC(=O)Cn3cc(CCCCCN)nn3)CC2)nc(N2CCN(C(=O)CCCCCCCCCCNC(=O)[C@@H]([C@H](C)O)n3cc(C)nn3)CC2)n1	POLI inh inconclusive, FEN1 inh inconclusive (no result: Pol beta inh)
O=C(O)CN1C(=O)/C(=C\c2cc(Br)ccc2OCc2ccccc2Cl)SC1=S	POLH inh 40µM, POLI inh inconclusive, FEN1 inh inconclusive, Pol beta inh 32µM, WRN helicase inh 56µM
Cc1cc(C)cc(OCC(=O)NCc2nc(-c3ccccc3)no2)c1	POLI inh 89µM
Cc1cccc(C)c1NC(=O)CNC(=O)CCC(=O)N1CCOCC1	none (no result: Pol beta inh)
CCc1ccc(NS(=O)(=O)c2ccc3[nH]cc(C(=O)NCCCOC(C)C)c(=O)c3c2)cc1	Pol kappa inh inconclusive, POLH inh inconclusive, POLI inh inconclusive, Pol beta inh 40µM (no result: WRN helicase inh)
O=C(NCc1ccc(/C=c2\sc3n(c2=O)CCN=3)o1)C(=O)Nc1ccccc1	Pol beta inh 4.47µM (no result: Pol kappa inh, POLH inh, POLI inh, FEN1 inh, WRN helicase inh)
O=C(N/N=C/C=C/c1ccco1)c1ccccc1Cl	Pol kappa inh 79µM, POLI inh inconclusive
Cc1ccc2c(N)c(C)ccc2c1	none
Cc1ccc(N/C(C(Cl)=C(Cl)Cl)=C(/Cl)[N+](=O)[O-])c(C)c1	POLI inh 16µM
O=C(Nc1ccc(Cl)cc1)Nc1cc([N+](=O)[O-])ccc1F	none
Cc1ccc(N2C(=O)C3C4C=CC(CNC(=S)Nc5ccc(F)cc5)(O4)C3C2=O)cc1 (centres undefined)	none
CCCCNC(=O)CSc1nc2ccccc2c(=O)n1CCNC(C)=O	none
CC1(C(=O)O)CCCN1C(=O)c1ccccc1OC(F)(F)F (centres undefined)	none (no result: Pol kappa inh, POLH inh, POLI inh, FEN1 inh, Pol beta inh)
CCS(=O)(=O)c1ccc2oc(SCC(=O)c3c(N)n(C4CC4)c(=O)[nH]c3=O)nc2c1	none (no result: Pol beta inh)
O=C(Cc1ccccc1)Nc1ccc2oc(-c3ccncc3)nc2c1	POLH inh inconclusive, POLI inh inconclusive, Pol beta inh 22.4µM
